This note sets out measurements from PubChem BioAssay (NCI).

Molecules are shown by their SMILES. About 83,000 compounds went through this panel and 20% of them were active in at least one assay; those are over-represented in the sample as a whole.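 Values shown are percent growth following 48 h exposure of cells in 96-well plates to a single concentration of compound; below 10 was considered active.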 Values without a mark were called inactive. Calls of active or inactive are those of the source.

Test systems include SR leukemia; RPMI-8226 leukemia; OVCAR-8 ovarian; OVCAR-5 ovarian; OVCAR-4 ovarian; SK-OV-3 ovarian; IGROV1 ovarian; OVCAR-3 ovarian; HS 578T breast; T-47D breast; BT-549 breast; MDA-MB-435 melanoma; SW-620 colon; MCF7 breast; HCT-116 colon; HCC-2998 colon; KM12 colon; MDA-MB-468 breast; NCI/ADR-RES ovarian.
Common to all, as to assay: NCI-60 one-dose screen, 48 h (100 = growth as untreated, 0 = no growth, -100 = all killed)
Holding throughout (details): 10 µM unless noted

On to `Cn1cc(-c2nnc(N)nc2-c2c[nH]c3ccc(Br)cc23)c2cc(Br)cnc21`, for which the growth was 23.8% with SR leukemia; 41.6% in the experiment with RPMI-8226 leukemia; 59.4% in the experiment with OVCAR-8 ovarian; 73.8% with OVCAR-5 ovarian; 45.6% in the experiment on OVCAR-4 ovarian; 89.2% with SK-OV-3 ovarian. In addition, the growth was 46.4% with IGROV1 ovarian; 55.8% in the experiment on OVCAR-3 ovarian; 59.2% with HS 578T breast; 47.7% with T-47D breast; 50.2% with BT-549 breast; 33.6% in the experiment with MDA-MB-435 melanoma. Besides, the growth in the experiment with SW-620 colon was 75.1%; in the experiment with MCF7 breast, 29.8%; in the experiment with HCT-116 colon, 44.8%; in the experiment with HCC-2998 colon, 72.7%; with KM12 colon it was 49.3%; with MDA-MB-468 breast, 25%.
`Cc1ccc(S(=O)(=O)c2nc(S(=O)(=O)c3ccc(C)cc3)c(Cl)s2)cc1`: the growth with SR leukemia was 3.18% (active); with RPMI-8226 leukemia it was -32.7% (active); in the experiment on OVCAR-8 ovarian it was 9.84% (active); in the experiment with OVCAR-5 ovarian, 31.6%; with OVCAR-4 ovarian it was -26.1% (active); in the experiment on SK-OV-3 ovarian, 133%. For the same molecule, the growth is 44.8% in the experiment with IGROV1 ovarian; -87.5% (active) with OVCAR-3 ovarian; 86.5% with HS 578T breast; -24.6% (active) in the experiment with T-47D breast; 26.3% with BT-549 breast; 50.5% with MDA-MB-435 melanoma. Besides, the growth with SW-620 colon is -63.1% (active); in the experiment with MCF7 breast it was -57.1% (active); with HCT-116 colon it was -46.2% (active); in the experiment with HCC-2998 colon it was 58.8%; in the experiment on KM12 colon, 23.9%; in the experiment with MDA-MB-468 breast, -78.8% (active).
Consider `C/C(=N\N=C1/C(=O)Nc2ccc(Cl)cc21)c1ccc2c(c1)Nc1ccccc1S2`, for which the growth in the experiment with SR leukemia is 11.4%; with RPMI-8226 leukemia it was 10.8%; in the experiment with OVCAR-8 ovarian, -15.6% (active); with OVCAR-5 ovarian, 15.8%; in the experiment with OVCAR-4 ovarian it was 15.7%; in the experiment with SK-OV-3 ovarian it was 50.4%. For the same molecule, the growth was -8.9% (active) with IGROV1 ovarian; -66.9% (active) in the experiment on OVCAR-3 ovarian; -28.3% (active) in the experiment with NCI/ADR-RES ovarian; 11.9% in the experiment with T-47D breast; -32.1% (active) with BT-549 breast; -35.2% (active) in the experiment with MDA-MB-435 melanoma. Moreover, the growth in the experiment with SW-620 colon is -27.8% (active); in the experiment with MCF7 breast, -9.38% (active); in the experiment with HCT-116 colon, -43% (active); in the experiment on HCC-2998 colon it was -48.2% (active); in the experiment on KM12 colon, -79.3% (active); in the experiment on MDA-MB-468 breast, 2.73% (active).
For `Nc1nc(-c2ccccc2)c(N=Nc2ccc([N+](=O)[O-])cc2Cl)s1`, the growth in the experiment with SR leukemia is 136%; with RPMI-8226 leukemia, 53%; in the experiment on OVCAR-8 ovarian it was 78.5%; in the experiment on OVCAR-5 ovarian it was 107%; in the experiment with OVCAR-4 ovarian, 80.4%; with SK-OV-3 ovarian it was 82%. In addition, the growth in the experiment on IGROV1 ovarian is 86.3%; in the experiment on OVCAR-3 ovarian, 74.8%; in the experiment on HS 578T breast, 85%; with T-47D breast it was 40.7%; in the experiment on BT-549 breast, 82.9%; in the experiment with MDA-MB-435 melanoma, 87.1%. Further, the growth with SW-620 colon was 90.3%; with MCF7 breast, 68.1%; with HCT-116 colon, 70.1%; in the experiment with HCC-2998 colon it was 99.9%; with KM12 colon it was 90.4%; in the experiment on MDA-MB-468 breast it was 55.8%.
For `O=C1Nc2cc(Cl)ccc2/C1=C/c1cccc(OCc2ccccn2)c1`, the growth was -0.484% (active) in the experiment with SR leukemia; -5.52% (active) in the experiment on RPMI-8226 leukemia; -21% (active) in the experiment on OVCAR-8 ovarian; -7.05% (active) with OVCAR-5 ovarian; 49.1% with OVCAR-4 ovarian; 52.1% with SK-OV-3 ovarian. Also, the growth is 17.2% with IGROV1 ovarian; 23.5% in the experiment on OVCAR-3 ovarian; -16.7% (active) with NCI/ADR-RES ovarian; 26% in the experiment on T-47D breast; -12.6% (active) in the experiment with BT-549 breast; -39.9% (active) in the experiment with MDA-MB-435 melanoma. In addition, the growth was 7.87% (active) in the experiment with MCF7 breast; 0.558% (active) in the experiment with HCT-116 colon; 28.9% in the experiment with HCC-2998 colon; 19.4% in the experiment on KM12 colon; 1.49% (active) in the experiment on MDA-MB-468 breast.
Regarding `CC(=O)Nc1ccc(-c2cn(-c3cccc(C(=O)Nc4ccc(N5CCN(C)CC5)cc4)c3)nn2)cn1`, the growth is 68% in the experiment with SR leukemia; 70.4% with RPMI-8226 leukemia; 81.6% with OVCAR-8 ovarian; 107% with OVCAR-5 ovarian; 93.4% with OVCAR-4 ovarian; 93.8% in the experiment with SK-OV-3 ovarian. Further, the growth in the experiment with IGROV1 ovarian was 88%; in the experiment with OVCAR-3 ovarian, 109%; with NCI/ADR-RES ovarian it was 89.2%; with T-47D breast, 94%; in the experiment with BT-549 breast, 74.6%; in the experiment with MDA-MB-435 melanoma, 100%. Besides, the growth in the experiment on MCF7 breast is 45.9%; in the experiment on HCT-116 colon it was 62.9%; in the experiment with HCC-2998 colon, 85%; in the experiment with KM12 colon, 68.9%; in the experiment on MDA-MB-468 breast it was -9.89% (active).
As for `O=c1c2ccccc2nc(-c2ccccc2)n1/N=C/c1ccc2ccccc2c1`, the growth in the experiment with SR leukemia was 11.5%; with RPMI-8226 leukemia, 39%; with OVCAR-8 ovarian it was 50.6%; in the experiment on OVCAR-5 ovarian it was 69.4%; with OVCAR-4 ovarian, 85.8%; in the experiment with SK-OV-3 ovarian, 68.5%. The growth was 55.6% in the experiment with IGROV1 ovarian; 67.4% in the experiment with OVCAR-3 ovarian; 53.5% in the experiment with NCI/ADR-RES ovarian; 56.4% in the experiment on T-47D breast; 51.8% in the experiment on BT-549 breast; 55% in the experiment on MDA-MB-435 melanoma. For the same molecule, the growth in the experiment with MCF7 breast is 34.2%; with HCT-116 colon it was 22.1%; in the experiment with HCC-2998 colon, 57.5%; in the experiment on KM12 colon it was 45%.
In the case of `COc1ccc(-c2nc3cc(C)ccc3n2CC(=O)N=Nc2c(O)[nH]c3ccc(Br)cc23)cc1`, the growth is 2.47% (active) in the experiment on SR leukemia; 42% with RPMI-8226 leukemia; -61.8% (active) in the experiment on OVCAR-8 ovarian; -4.99% (active) with OVCAR-5 ovarian; -18.3% (active) with OVCAR-4 ovarian; 35% with SK-OV-3 ovarian. For the same molecule, the growth in the experiment on IGROV1 ovarian is 23.9%; in the experiment with OVCAR-3 ovarian, 14.9%; with NCI/ADR-RES ovarian, -22% (active); in the experiment with T-47D breast, -2.62% (active); in the experiment on BT-549 breast, -41.5% (active); in the experiment with MDA-MB-435 melanoma it was 2.16% (active). Moreover, the growth in the experiment with SW-620 colon was 9.98% (active); in the experiment on HCT-116 colon, -69.6% (active); in the experiment with HCC-2998 colon, 22.7%; with KM12 colon, 11.5%; in the experiment on MDA-MB-468 breast, -46.6% (active).
As for `COc1cc(-c2ccc(/C=N/NC(=O)c3[nH]c4ccc(Br)cc4c3-c3ccccc3)s2)cc(OC)c1OC`, the growth with SR leukemia was 79%; with RPMI-8226 leukemia it was 61.1%; in the experiment on OVCAR-8 ovarian, 80.7%; in the experiment with OVCAR-5 ovarian, 101%; in the experiment on OVCAR-4 ovarian it was 93.7%; with SK-OV-3 ovarian it was 99.6%. Also, the growth is 95.6% in the experiment on IGROV1 ovarian; 107% in the experiment on OVCAR-3 ovarian; 71.7% with NCI/ADR-RES ovarian; 73.9% in the experiment with T-47D breast; 85.9% with BT-549 breast; 92.2% in the experiment with MDA-MB-435 melanoma. Besides, the growth was 72.1% in the experiment on MCF7 breast; 68.2% in the experiment with HCT-116 colon; 101% in the experiment on HCC-2998 colon; 82.3% with KM12 colon; 96.7% in the experiment on MDA-MB-468 breast.
